From PubChem BioAssay (NCI) come the findings set out here.

Structures are written as SMILES. About 83,000 compounds went through this panel and 20% of them were active in at least one assay; those are over-represented in the sample as a whole.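 Cells were grown in 96-well plates and exposed to the test compound at a single concentration for 48 hours; results are reported as percent growth, with values below 10 considered active.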 Values without a mark were called inactive. Activity calls are given as the source filed them.

Among the test systems are HCT-15 colon; HT29 colon; SNB-75 CNS; SNB-19 CNS; U251 CNS; PC-3 prostate; SK-MEL-5 melanoma; UACC-62 melanoma; LOX IMVI melanoma; SK-MEL-28 melanoma; SK-MEL-2 melanoma; EKVX NSCLC; SN12C renal; UO-31 renal; TK-10 renal; A498 renal; CCRF-CEM leukemia; MOLT-4 leukemia; CAKI-1 renal; ACHN renal.
Assay in all cases: NCI-60 one-dose screen, 48 h (100 = growth as untreated, 0 = no growth, -100 = all killed)
Details in all cases: 10 µM unless noted

As to `CCOC(=O)N1CCc2c(sc3nc4nc[nH]n4c(=O)c23)C1`, the growth is 102% with HCT-15 colon; 100% with HT29 colon; 89.4% in the assay with SNB-75 CNS; 106% with SNB-19 CNS; 100% in the assay with U251 CNS; 92.7% in the assay on PC-3 prostate. Also, the growth with SK-MEL-5 melanoma is 104%; in the assay with UACC-62 melanoma, 98.8%; in the assay on LOX IMVI melanoma, 94.6%; in the assay on SK-MEL-28 melanoma, 115%; with SK-MEL-2 melanoma it was 96.6%; in the assay on EKVX NSCLC it was 92.4%. Moreover, the growth is 97.3% with SN12C renal; 81.9% in the assay with UO-31 renal; 105% in the assay with TK-10 renal; 82.3% in the assay with A498 renal; 97.8% in the assay with CCRF-CEM leukemia; 100% in the assay with MOLT-4 leukemia.

Regarding `CCOc1cc(CNc2ccc(N3CCOCC3)c(C(=O)O)c2)ccc1OC`, the growth is 96.4% in the assay with HCT-15 colon; 98.1% in the assay with HT29 colon; 108% in the assay with SNB-75 CNS; 94.6% in the assay with SNB-19 CNS; 103% in the assay with U251 CNS; 98.9% in the assay with PC-3 prostate. The growth with SK-MEL-5 melanoma was 99.8%; in the assay on UACC-62 melanoma it was 90.3%; in the assay on LOX IMVI melanoma it was 99.5%; in the assay on SK-MEL-28 melanoma it was 100%; in the assay with SK-MEL-2 melanoma, 98.7%; with EKVX NSCLC, 96.9%. Also, the growth in the assay with SN12C renal is 94.2%; in the assay on UO-31 renal it was 98.1%; with TK-10 renal, 94.7%; in the assay on CAKI-1 renal, 102%; in the assay with CCRF-CEM leukemia it was 106%; with MOLT-4 leukemia, 104%.

With `O=C1OC(=O)C2C1CC=CC2c1ccccc1` (stereo not given), the growth with HCT-15 colon is 105%; in the assay with HT29 colon it was 86.3%; in the assay on SNB-75 CNS, 83.7%; in the assay on SNB-19 CNS, 93.7%; in the assay with U251 CNS, 87.8%; in the assay with PC-3 prostate, 73.1%. Also, the growth in the assay on SK-MEL-5 melanoma was 98.6%; in the assay on UACC-62 melanoma, 94.4%; in the assay with LOX IMVI melanoma, 71.7%; in the assay with SK-MEL-28 melanoma, 91.8%; with SK-MEL-2 melanoma, 97.3%; in the assay with EKVX NSCLC, 90.9%. For the same compound, the growth in the assay with SN12C renal is 87.6%; in the assay on UO-31 renal it was 88.9%; in the assay on TK-10 renal, 102%; in the assay on CAKI-1 renal, 102%; in the assay on CCRF-CEM leukemia it was 84.2%; in the assay with MOLT-4 leukemia, 90.6%.

As for `COc1ccc2c(c1)OC13Oc4cc(OC)ccc4C=C1CCCC3=C2`, the growth is 12.8% in the assay on HCT-15 colon; 8.16% (active) in the assay on HT29 colon; 74.6% with SNB-75 CNS; 54.7% in the assay with SNB-19 CNS; 35% in the assay with U251 CNS; 23.6% with PC-3 prostate. In addition, the growth in the assay on SK-MEL-5 melanoma is 40.3%; in the assay on UACC-62 melanoma, 14.8%; with LOX IMVI melanoma it was -32.1% (active); in the assay on SK-MEL-28 melanoma it was 63%; in the assay with SK-MEL-2 melanoma, 15.7%; with EKVX NSCLC, 39.7%. For the same compound, the growth was 44.1% with SN12C renal; 36.3% in the assay on UO-31 renal; 47% with TK-10 renal; 25.3% in the assay on ACHN renal; 69.8% in the assay on A498 renal; 5.97% (active) with CCRF-CEM leukemia. The growth in the assay on MOLT-4 leukemia is -3.56% (active).

As for `Cc1ccc(O)c(C(=O)O)c1`, the growth is 104% with HCT-15 colon; 102% with HT29 colon; 107% in the assay with SNB-75 CNS; 109% with SNB-19 CNS; 92.6% in the assay on U251 CNS; 104% with PC-3 prostate. The growth with SK-MEL-5 melanoma is 105%; with UACC-62 melanoma, 104%; with LOX IMVI melanoma, 101%; in the assay on SK-MEL-28 melanoma, 114%; in the assay on SK-MEL-2 melanoma, 109%; in the assay with EKVX NSCLC it was 118%. In addition, the growth was 104% with SN12C renal; 94% with UO-31 renal; 72.7% in the assay with TK-10 renal; 106% in the assay with ACHN renal; 99.9% in the assay on A498 renal; 98.1% in the assay on CCRF-CEM leukemia. In addition, in the assay on MOLT-4 leukemia, the growth is 97.7%.

With `[2H]C1([2H])NC([2H])([2H])C([2H])([2H])N(c2ccc(Nc3ncc4cc(C(=O)N(C)C)n(C5CCCC5)c4n3)nc2)C1([2H])[2H]`, the growth in the assay on HCT-15 colon is 85%; in the assay on HT29 colon it was 34%; in the assay on SNB-75 CNS it was 65.5%; in the assay on SNB-19 CNS, 64.3%; in the assay on U251 CNS, 61.4%; with PC-3 prostate, 62.3%. Also, the growth is 78.3% with SK-MEL-5 melanoma; 78.7% in the assay on UACC-62 melanoma; 49.2% in the assay with LOX IMVI melanoma; 88.6% in the assay on SK-MEL-28 melanoma; 94.3% in the assay on SK-MEL-2 melanoma; 65.2% in the assay on EKVX NSCLC. The growth in the assay with SN12C renal is 74.9%; in the assay with UO-31 renal, 61.2%; with TK-10 renal, 43%; with ACHN renal, 57.4%; in the assay with A498 renal, 66.5%; in the assay with CCRF-CEM leukemia it was 54.1%. In addition, the growth with MOLT-4 leukemia is 8.74% (active).

For the compound `COc1cnccc1-c1nc2ccc3[nH]ncc3c2c2c1CCCC2`, the growth with HCT-15 colon is 46.1%; in the assay with HT29 colon, 51.8%; in the assay with SNB-75 CNS, 24.1%; with SNB-19 CNS it was 85.3%; in the assay with U251 CNS it was 83.9%; with PC-3 prostate, 68.2%. Also, the growth is 54.1% in the assay with SK-MEL-5 melanoma; 38.1% in the assay on UACC-62 melanoma; 31.7% with LOX IMVI melanoma; 58.6% with SK-MEL-28 melanoma; 81.2% with SK-MEL-2 melanoma; 18.2% with EKVX NSCLC. Besides, the growth in the assay with SN12C renal is 62.4%; with UO-31 renal it was 29.4%; in the assay with TK-10 renal, 60.7%; with CAKI-1 renal it was 18%; in the assay on A498 renal it was 13.2%; in the assay with CCRF-CEM leukemia, 16.4%. The growth in the assay on MOLT-4 leukemia is 28.2%.
